Assay results from PubChem BioAssay (NCI).
The panel holds about 83,000 compounds, 20% with a hit somewhere; the sample as a whole holds those more often.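 Single-dose data. Exposure time 48 hours. Values below 10 considered active.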 Activity calls are given as the source filed them.

Experiments:
Assay in all cases: NCI-60 one-dose screen, 48 h (100 = growth as untreated, 0 = no growth, -100 = all killed)
Settings in all cases: 10 µM unless noted
NCI-H23 lung = tested on: NCI-H23 lung
NCI-H226 lung = tested on: NCI-H226 lung
NCI-H322M lung = tested on: NCI-H322M lung
HOP-62 NSCLC = tested on: HOP-62 NSCLC
NCI-H460 lung = tested on: NCI-H460 lung
HOP-92 NSCLC = tested on: HOP-92 NSCLC
NCI-H522 lung = tested on: NCI-H522 lung
A549/ATCC NSCLC = tested on: A549/ATCC NSCLC
786-0 renal = tested on: 786-0 renal
COLO 205 colon = tested on: COLO 205 colon

Measured: growth

NCCCNc1nc2ccccc2c2c(=O)c3cccc(Cl)c3sc12
inactive: NCI-H23 lung 44.7% | NCI-H226 lung 59.6% | NCI-H322M lung 22.4% | HOP-62 NSCLC 19.3% | HOP-92 NSCLC 38.1% | 786-0 renal 33.6%
active: NCI-H460 lung -75% | NCI-H522 lung -48.5% | A549/ATCC NSCLC -2.55% | COLO 205 colon -50.6%

O=c1c2cc(F)ccc2sc2c(NCCN3CCCCC3)nc3ccccc3c12
inactive: NCI-H23 lung 65.6% | NCI-H226 lung 77% | NCI-H322M lung 70.9% | HOP-62 NSCLC 64.4% | NCI-H460 lung 18.3% | HOP-92 NSCLC 34.2% | NCI-H522 lung 34.2% | A549/ATCC NSCLC 59.1% | 786-0 renal 41% | COLO 205 colon 48%

COc1ccc(-c2nc(SC(C)C)nc(NNC(N)=S)c2C#N)cc1
inactive: NCI-H23 lung 69.7% | NCI-H226 lung 86.4% | NCI-H322M lung 91.3% | HOP-62 NSCLC 63.7% | NCI-H460 lung 22.4% | HOP-92 NSCLC 41.2% | NCI-H522 lung 12.8% | A549/ATCC NSCLC 49.2% | 786-0 renal 85% | COLO 205 colon 99.9%

CC(CCc1ccc(Cl)c(Cl)c1)NCc1ccc(C(C)(C)C)cc1 (stereo not given)
inactive: NCI-H23 lung 91.9% | NCI-H226 lung 83.9% | NCI-H322M lung 97.8% | HOP-62 NSCLC 85.9% | NCI-H460 lung 90.6% | HOP-92 NSCLC 59.5% | NCI-H522 lung 82.7% | A549/ATCC NSCLC 60.8% | 786-0 renal 70.8%
active: COLO 205 colon -38.2%

CCCCCCCC/C=C\CCCCCCCCOc1ccccc1CC(=O)NCC[N+](C)(C)C
inactive: NCI-H23 lung 65.5% | NCI-H226 lung 52.3% | NCI-H322M lung 96.6% | HOP-62 NSCLC 37% | NCI-H460 lung 23.8% | HOP-92 NSCLC 61.3% | NCI-H522 lung 51.1% | A549/ATCC NSCLC 71.4% | 786-0 renal 50.5%
active: COLO 205 colon -7.71%

Cc1ccc(S(=O)(=O)Oc2cc(OS(=O)(=O)c3ccc(C)cc3)cc(OS(=O)(=O)c3ccc(C)cc3)c2)cc1
inactive: NCI-H23 lung 98.9% | NCI-H226 lung 101% | NCI-H322M lung 140% | HOP-62 NSCLC 101% | NCI-H460 lung 100% | HOP-92 NSCLC 72.1% | NCI-H522 lung 80.8% | A549/ATCC NSCLC 97.5% | 786-0 renal 101% | COLO 205 colon 114%

Fc1ccc(CNc2c3ccccc3nc3ccccc23)cc1F
inactive: NCI-H23 lung 35.2% | NCI-H226 lung 47.6% | NCI-H322M lung 39% | HOP-62 NSCLC 51.3% | NCI-H460 lung 14.6% | NCI-H522 lung 37% | A549/ATCC NSCLC 29.1% | 786-0 renal 31.4% | COLO 205 colon 16.1%
active: HOP-92 NSCLC -8.56%

Cc1cc[c-]cc1.Fc1c[c-]c(-c2ccccn2)c(F)c1.[Pt+2].c1ccc(P(C[PH+](c2ccccc2)c2ccccc2)c2ccccc2)cc1
active: NCI-H23 lung 7.43% | NCI-H226 lung -2.11% | HOP-62 NSCLC 2.59% | NCI-H460 lung 3.67% | HOP-92 NSCLC -16.3% | NCI-H522 lung 8.51% | A549/ATCC NSCLC 8.52% | COLO 205 colon -41.2%
inactive: NCI-H322M lung 19.2% | 786-0 renal 23.1%

COc1cccc(-c2nn(-c3ccccc3)cc2-c2ccnc(NCCNC(=O)Nc3ccc(Cl)c(Cl)c3)c2)c1
active: HOP-62 NSCLC 5.85% | NCI-H460 lung 2.74% | HOP-92 NSCLC -1.01% | NCI-H522 lung -14.9% | A549/ATCC NSCLC -18.3% | 786-0 renal -41.1% | COLO 205 colon -37.4%
inactive: NCI-H23 lung 19.7% | NCI-H226 lung 50.5% | NCI-H322M lung 48.1%

C=CCn1c(C)nc2cc(Nc3nc(Cl)nc4ccccc34)ccc21
inactive: NCI-H23 lung 97.9% | NCI-H226 lung 90.1% | NCI-H322M lung 109% | HOP-62 NSCLC 108% | NCI-H460 lung 99.2% | HOP-92 NSCLC 91.9% | NCI-H522 lung 97.4% | A549/ATCC NSCLC 81.4% | 786-0 renal 87.8% | COLO 205 colon 126%

O=C(Nc1ccc(Cl)cc1)Nc1ccc(Cl)c(C(F)(F)F)c1
inactive: NCI-H322M lung 17.1% | HOP-62 NSCLC 11.3% | A549/ATCC NSCLC 13.3% | 786-0 renal 15.1%
active: NCI-H23 lung -15.5% | NCI-H226 lung 2.69% | NCI-H460 lung 0.218% | HOP-92 NSCLC -14.8% | NCI-H522 lung 3.9% | COLO 205 colon -73.8%

COc1ccc(-c2ccc3c(c2)sc2nc(-c4ccc(F)cc4)cn23)cc1
inactive: NCI-H23 lung 81.1% | NCI-H226 lung 80.8% | NCI-H322M lung 67.7% | HOP-62 NSCLC 66.3% | NCI-H460 lung 15.4% | HOP-92 NSCLC 65.8% | NCI-H522 lung 66.1% | A549/ATCC NSCLC 30% | 786-0 renal 76.2%
active: COLO 205 colon 1.69%

COc1cccc(-c2nc3sccn3c2-c2ccnc(NCCNS(=O)(=O)c3cccc(F)c3)c2)c1
inactive: NCI-H23 lung 33.7% | NCI-H226 lung 22.9% | NCI-H322M lung 73.2% | HOP-62 NSCLC 55.3% | NCI-H460 lung 28.8% | HOP-92 NSCLC 18.3% | NCI-H522 lung 40.9% | A549/ATCC NSCLC 27.2% | 786-0 renal 48.1% | COLO 205 colon 25.8%

CCN(CC)CCN1CC(O)=C(c2nc(-c3ccc(Cl)cc3)cs2)C1=N
active: HOP-62 NSCLC -53.3% | NCI-H460 lung 8.48% | HOP-92 NSCLC -44.3% | 786-0 renal -68.5% | COLO 205 colon -58.3%
inactive: NCI-H23 lung 65.2% | NCI-H226 lung 99.2% | NCI-H322M lung 15.6% | NCI-H522 lung 49.8% | A549/ATCC NSCLC 46.8%

N=C(N)c1ccc(-c2ccc(-c3cncc4ccccc34)s2)s1
active: NCI-H23 lung -53.2% | NCI-H226 lung -50.6% | NCI-H322M lung -90.9% | HOP-62 NSCLC -84.8% | NCI-H460 lung -78.6% | HOP-92 NSCLC -82.6% | NCI-H522 lung -69.6% | A549/ATCC NSCLC -85.8% | 786-0 renal -84.6% | COLO 205 colon -78.1%

COc1ccc(S(=O)(=O)NCCNc2nccc(-c3c(-c4cccc(F)c4)nc4sccn34)n2)cc1
inactive: NCI-H23 lung 56.3% | NCI-H226 lung 28.1% | NCI-H322M lung 63% | HOP-62 NSCLC 73.4% | NCI-H460 lung 29% | HOP-92 NSCLC 71.8% | NCI-H522 lung 48.1% | A549/ATCC NSCLC 22.5% | 786-0 renal 43.1% | COLO 205 colon 21.7%

CCCCn1c(=O)c2c(nc3n2CCCN3CCc2ccc(OCC(=O)NCCN(CC)CC)cc2)n(CCCC)c1=O
inactive: NCI-H23 lung 68.7% | NCI-H226 lung 72.9% | NCI-H322M lung 94.4% | HOP-62 NSCLC 56.1% | NCI-H460 lung 56.9% | HOP-92 NSCLC 27.8% | NCI-H522 lung 44.1% | A549/ATCC NSCLC 64.2% | 786-0 renal 11.3% | COLO 205 colon 25.7%

CSc1n(Cc2ccc3ccccc3c2)c(C)c[n+]1Cc1ccc2ccccc2c1
inactive: NCI-H322M lung 40.5% | A549/ATCC NSCLC 16.5%
active: NCI-H23 lung -50.8% | NCI-H226 lung -37% | HOP-62 NSCLC 4.62% | NCI-H460 lung -0.332% | HOP-92 NSCLC -44.4% | NCI-H522 lung -26.9% | 786-0 renal 8.97% | COLO 205 colon -54.3%

Cn1cc(-c2csc(-c3cccc(F)c3)n2)c2cccnc21
active: NCI-H23 lung -62.7% [100 µM] | NCI-H226 lung -14.4% [100 µM] | NCI-H322M lung -22% [100 µM] | HOP-62 NSCLC -69.2% [100 µM] | NCI-H460 lung -59.6% [100 µM] | HOP-92 NSCLC -59.6% [100 µM] | NCI-H522 lung -27.6% [100 µM] | A549/ATCC NSCLC 1% [100 µM] | 786-0 renal -81.6% [100 µM] | COLO 205 colon -66.5% [100 µM]

O=c1[nH]ccc2nc(N3CCC(O)CC3)nc(Nc3ccc(N4CCOCC4)cc3)c12
inactive: NCI-H23 lung 58.2% | NCI-H226 lung 45.7% | NCI-H322M lung 83.7% | HOP-62 NSCLC 97.2% | NCI-H460 lung 36.2% | NCI-H522 lung 75.1% | A549/ATCC NSCLC 29.8% | 786-0 renal 77.2%
active: HOP-92 NSCLC 2.14% | COLO 205 colon -1.79%

Cc1ccc(/C=C/c2c(C(=O)/C=C/c3ccc(C(F)(F)F)cc3)c(C)nc3ccccc23)cc1
inactive: A549/ATCC NSCLC 77.2%
active: NCI-H23 lung -31.3% | NCI-H226 lung -46.1% | NCI-H322M lung -1.68% | HOP-62 NSCLC -37.2% | NCI-H460 lung -69.6% | HOP-92 NSCLC -76% | NCI-H522 lung -10.5% | 786-0 renal -74.9% | COLO 205 colon -24.3%
